Screening data from PubChem.
Rab9 promoter act – qHTS Assay for Rab9 Promoter Activators. Huh7 Rab9 promoter-luciferase reporter, luminescence, 24 h. Potency, µM (series often up to 9.22 µM), most hits filed as activators. 320,000 tested, 2.8% active; further: nearly all actives have a fitted effect of over 60% in size
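Using Huh7 cells stably transfected with Rab9 promoter–luciferase, compounds were incubated 24 h at 37 °C, 5% CO2; luciferase luminescence was read 10 min after reagent addition.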
ELG1 repair inh – qHTS screen for small molecules that inhibit ELG1-dependent DNA repair in human embryonic kidney (HEK293T) cells expressing luciferase-tagged ELG1; 330,000 tested, 2.3% active; HEK293T ELG1-luciferase reporter, luminescence, 16 h; DNA damage induced by 5-fluorouridine; Potency, µM (titrated, usually from 46.1 µM), hits mostly inhibitors; AID 504467, 2011; further: nearly all actives have a fitted effect of over 55% in size
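In this reporter screen, reduction of luminescence relative to DMSO vehicle indicated activity. Compounds and 5-fluorouridine were added together to 2,000 cells per well, incubated for 16 hr at 37 °C, then developed with ONE-Glo.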
ELG1 genotoxic – qHTS screen for small molecules that induce genotoxicity in human embryonic kidney (HEK293T) cells expressing luciferase-tagged ELG1; HEK293T ELG1-luciferase reporter, luminescence, 16 h; Potency, µM (highest dose often 46 µM), hits mostly activators; 330,000 tested, 1.3% active; further: nearly all actives have a fitted effect of over 60% in size
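Quantitative HTS format in 1536-well plates. HEK293T ELG1-luciferase reporter cells receive test compound and are incubated 16 hr at 37 °C, 5% CO2; ONE-Glo added, 30 min room temperature, then luminescence read.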
NPC1 prom act – qHTS Assay for NPC1 Promoter Activators | Potency, µM (highest dose often 9.22 µM), actives largely listed as activators | Huh7 NPC1 promoter luciferase reporter, 24 h | 320,000 tested, 2.4% active; further: nearly all actives have a fitted effect of over 60% in size
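Luminescence from an NPC1 promoter-driven luciferase reporter in stably transfected Huh7 cells was measured after 24 h compound treatment at 37 °C, followed by 10 min ambient incubation with luciferase detection reagent.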
FLuc modulator – qHTS profiling assay for firefly luciferase inhibitor/activator using purifed enzyme and Km concentrations of substrates (counterscreen for miR-21 project) | Potency, µM (top dose mostly 57.5 µM), hits mostly inhibitors | purified FLuc, Km substrates, luminescence inhibition | 360,000 tested, 6.9% active | Luciferin 4-monooxygenase (Photinus pyralis), P08659; further: nearly all actives have a fitted effect of over 55% in size
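Biochemical qHTS of compounds, final roughly 60 µM downward over six points, against 10 nM purified firefly luciferase using Km concentrations of substrates (10 uM D-luciferin, 10 uM ATP) in Tris acetate pH 7.5 buffer; luminescence output.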
SMN2 splice enh – qHTS Assay for Enhancers of SMN2 Splice Variant Expression | HEK293 SMN2-luciferase splicing reporter, luminescence, 30-36 h | Potency, µM (series often up to 46.1 µM), usual class: activators | 210,000 tested, 2.8% active | AID 1458, 2008; further: nearly all actives have a fitted effect of over 55% in size
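HEK293 cells carry an SMN2 minigene-luciferase reporter in which exon 7 inclusion puts luciferase in frame. Cells were seeded at 2000 cells/well, attached for 10-12 hours, then exposed to compounds for 30-36 hours at 37C before ONE-Glo luminescence.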
ELG1 FLuc counter – qHTS screen for small molecules that inhibit ELG1-dependent DNA repair: Hit Confirmation in Cell-Based Luciferin Assay; Potency, µM (top dose mostly 46.1 µM), actives largely listed as inhibitors; 350 tested, 3% active; cell-free firefly luciferase luminescence counter-screen, ViewLux; shares compounds with ELG1 repair inh
ELG1-Luc inh – HTS assay for small molecules that inhibit ELG1-dependent DNA repair in human embryonic kidney (HEK293T) cells expressing luciferase-tagged ELG1: Hit Confirmation; Potency, µM (titrated, usually from 46.1 µM), hits mostly inhibitors; shares compounds with ELG1 repair inh; HEK293T ELG1-luciferase levels, luminescence; cells co-treated with 5-fluorouridine; 670 tested, 68% active; further: nearly all actives have a fitted effect of over 55% in size
ELG1 MMS Luc – inhibits ELG1-dependent repair under MMS stimulation in HEK293T cells; Potency, µM (titrated, usually from 46.1 µM), actives largely listed as inhibitors; shares compounds with ELG1 repair inh; 670 tested, 53% active; HEK293T luciferase-tagged ELG1 level, MMS stimulated; further: nearly all actives have a fitted effect of over 60% in size
ELG1 5FU viab – qHTS screen for small molecules that inhibit ELG1-dependent DNA repair: Hit Confirmation with 5FU Viability; cell viability with 5-FU, ELG1-dependent repair; 670 tested, under 10 active; Potency, µM (doses to about 46.1 µM), hits mostly cytotoxic; shares compounds with ELG1 repair inh;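 further: ELG1-luc HEK293T cells cotreated with 5-fluorouridine at 10 µM final; viability measured 16 h after compound addition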
ELG1 MMS viab – qHTS screen for small molecules that inhibit ELG1-dependent DNA repair: Hit Confirmation with MMS Viability. shares compounds with ELG1 repair inh. Cell viability with MMS, ELG1-dependent DNA repair. Potency, µM (doses to about 46.1 µM), most hits filed as cytotoxic. 670 tested, 33% active. AID 624251, 2012;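 further: ELG1-luc HEK293T cells co-treated with 10 µM MMS; viability read 16 h after compound addition; nearly all actives have a fitted effect of over 60% in size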
ELG1 unstim viab – qHTS screen for small molecules that inhibit ELG1-dependent DNA repair: Hit Confirmation with Unstimulated Viability Assay. shares compounds with ELG1 repair inh. cell viability counter-screen, unstimulated, luminescence. Potency, µM (series often up to 45.9 µM), hits mostly cytotoxic. 900 tested, 8% active;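 further: compound exposure lasted 16 hours before reading; nearly all actives have a fitted effect of over 55% in size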
FLuc enzyme – qHTS screen for small molecules that inhibit ELG1-dependent DNA repair: Hit Confirmation in Biochemical Luciferin Assay. shares compounds with ELG1 repair inh. purified firefly luciferase, luminescence counter-screen. Potency, µM (highest dose often 57.5 µM), hits mostly inhibitors. 350 tested, 10% active. AID 624253, 2012
A number is an active result; – = inactive; ? = inconclusive; · = no result shown; [ ] = remark or other dose. Most compounds without a hit are left out; they make up all but 9.2% or so of the library. The call rests on the fitted dose curve; in most records, active means well fitted curve in the direction sought with a large enough effect; inconclusive means small, poorly fitted or top-dose-only effect, or another doubt; inactive means no such curve, though single readings can be large; an effect the other way counts as inactive or inconclusive.

SMILES	Rab9 promoter act	ELG1 repair inh	ELG1 genotoxic	NPC1 prom act	FLuc modulator	SMN2 splice enh	ELG1-Luc inh	ELG1 MMS Luc	ELG1 5FU viab	ELG1 MMS viab	ELG1 unstim viab	others
O=C(Nc1nc(-c2ccc3c(c2)OCCO3)cs1)c1ccc(S(=O)(=O)N2CCCCC2)cc1	–	4.11µM	–	–	–	–	?	2.81µM	–	3.53µM	–
CC(=O)N1c2ccc(S(=O)(=O)N3CCC(C(=O)N4CCN(c5cc(Cl)ccc5C)CC4)CC3)cc2CC1C (centres undefined)	–	?	–	–	–	·	14.1µM	?	–	–	?	ELG1 FLuc counter=–;FLuc enzyme=–
CCc1cccc(CC)c1NC(=O)c1cc(S(=O)(=O)N2CCc3ccccc32)cn1C	·	·	·	·	–	·	·	·	·	·	·
O=C(COc1ccc(Cl)cc1)OCc1cc(=O)n2nc(C3CCCCC3)sc2n1	·	·	·	·	–	·	·	·	·	·	·
Fc1ccc(COc2ccc(Br)cc2CNCc2ccncc2)cc1	–	?	–	–	–	–	28µM	?	–	?	?
Cc1cc(C(=O)OCc2nnc(-c3ccccc3)o2)c(C)n1-c1ccccc1	–	?	–	–	?	–	·	·	·	·	·
COc1ccccc1CNC(=O)CC1N=C2c3ccccc3N=C(SCC(=O)Nc3ccc(F)cc3)N2C1=O (centres undefined)	·	·	·	·	–	·	·	·	·	·	·
O=C(/C=C\c1cn(-c2ccccc2)nc1-c1ccc2c(c1)OCCO2)N1CCOCC1	–	3.3µM	–	–	–	–	1.6µM	?	?	?	–
COc1cccc(-c2nc3c(c(SCC(=O)N4CCOCC4)n2)Cc2c(CO)cnc(C)c2O3)c1	–	4.6µM	–	–	–	·	3.2µM	14µM	?	?	?	ELG1 FLuc counter=–;FLuc enzyme=–
COc1ccc(C2=Nn3c(nnc3-c3ccncc3)SC2)cc1OC	–	?	–	–	–	10µM	7.9µM	–	?	–	–	ELG1 FLuc counter=–;FLuc enzyme=–
COC(=O)[C@H](CCSC)NC(=O)Nc1cc(OC)cc(OC)c1	–	–	–	–	–	·	·	·	·	·	·
COCCN(C(=O)c1ccco1)c1nc(-c2ccccc2)cs1	–	–	–	–	–	·	·	·	·	·	·
O=C(C[C@H]1C[C@H](C(=O)N2CCCCC2)[C@@]2(CCc3ccccc3)c3[nH]c4cc(-c5ccco5)ccc4c3CCN2C1=O)NCc1cccc(C(F)(F)F)c1	·	–	–	·	·	·	·	·	·	·	·
CCOc1nc2cnccc2n(CC(=O)Nc2ccccc2C(=O)OC)c1=O	–	–	–	–	–	·	·	·	·	·	·
Cc1ccc(NC(=O)CCc2nnc3ccc(N4CCC(C)CC4)nn23)nc1	–	2.9µM	–	–	–	·	4.4µM	–	?	–	?
O=C1COc2ccc(C(=O)COC(=O)/C=C/c3cccc(F)c3)cc2N1	–	1.8µM	–	–	–	·	5µM	–	–	–	–
CCn1c(C(=O)N2CCC(C(=O)NCCc3ccc(OC)cc3OC)CC2)cc2sccc21	·	·	·	·	–	–	·	·	·	·	·
CC(C)CNc1nnnc2c1sc1nc(N3CCOCC3)c3c(c12)CC(C)(C)SC3	–	4.1µM	–	–	–	–	4.5µM	–	?	–	–	ELG1 FLuc counter=–;FLuc enzyme=–
O=C1NC(c2ccc(Br)cc2)Oc2ccccc21 (centres undefined)	–	–	–	–	–	·	·	·	·	·	·
CCN(CC)CCN(C(=O)c1ccco1)c1nc2ccc(F)cc2s1	·	·	·	·	–	·	·	·	·	·	·
CC(C)(C)C(=O)Nc1ccc(S(=O)(=O)N2CCC(c3nc4ccccc4[nH]3)CC2)cc1	–	3.66µM	–	–	–	·	2.5µM	–	?	–	–
